# The full list was thinned out, with hits kept by preference.
# GluA2 TARP mod: modulators of AMPA receptor GluA2-stargazin complexes; 40,000 tested, 3.5% active; calls only at 30 µM; HEK293 GluA2+stargazin, membrane potential dye (FDSS), glutamate EC50; hits were called plate by plate, in both directions;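 active means any of four per-well response measures lying three or more SD from its plate-wide compound average, in either direction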
# GIRK2 activator: GIRK2 channel activators by thallium flux | P48051 | HEK293 GIRK2/NPY4 cells, thallium flux fluorescence | activation (% efficacy), % for hits at 37.5 µM | 34,000 tested, under 10 active | AID 1259324;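 active means primary screen hit, no activity in plain HEK293 cells, and in GIRK2-only cells above 5% efficacy rising with concentration; inactive means the rest, including fluorescent compounds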;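 further: efficacy is normalized control-subtracted fluorescence 15 s after thallium addition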
# Target sequence (P48051 whole entry, looked up): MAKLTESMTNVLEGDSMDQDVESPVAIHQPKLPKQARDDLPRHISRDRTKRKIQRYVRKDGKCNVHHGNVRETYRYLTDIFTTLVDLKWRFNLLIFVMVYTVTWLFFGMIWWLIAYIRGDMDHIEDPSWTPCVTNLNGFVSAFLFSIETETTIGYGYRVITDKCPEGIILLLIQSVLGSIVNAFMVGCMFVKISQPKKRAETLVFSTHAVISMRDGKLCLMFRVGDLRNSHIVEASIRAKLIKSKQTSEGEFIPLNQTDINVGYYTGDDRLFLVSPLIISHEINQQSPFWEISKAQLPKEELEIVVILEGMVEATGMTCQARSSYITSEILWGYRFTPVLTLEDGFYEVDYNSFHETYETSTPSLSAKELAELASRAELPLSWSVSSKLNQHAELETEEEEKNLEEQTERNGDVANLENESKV
# Calls only; - = inactive; . = no result shown; + = active, no number; ! = a repeat was not active.
SMILES,GluA2 TARP mod,GIRK2 activator
CS(=O)(=O)c1ccc2nc(NC(=O)Cn3cccn3)sc2c1,-,-
Cc1nc2ccccn2c1C(=O)Nc1ccc2c(c1)N(C(=O)c1cccs1)CC2,-,-
CSc1nn(CC(=O)Nc2ccc(Cl)cc2)c(N)c1S(=O)(=O)c1ccccc1,+,.
CC(=O)N1CCc2c(sc3nc(SCc4cccc([N+](=O)[O-])c4)n(Cc4ccco4)c(=O)c23)C1,+,-
COc1ccc2nc(-c3ccc(NS(=O)(=O)c4cc(Cl)ccc4Cl)cc3)cn2n1,-,-
COc1cc([N+](=O)[O-])ccc1NC(=O)c1ccc(=O)n(Cc2ccccc2F)c1,+,-
CCCc1ccc(S(=O)(=O)NCC2CCN(Cc3ccco3)CC2)cc1,+,-
CCCN(CCC)C(=O)c1c(C(F)(F)F)nn(C2CCCN(C)C2)c1C (centres undefined),-,-
COCCn1c(=NC(=O)c2ccn(C)n2)sc2cc(SC)ccc21,-,-
CCOc1ccc2ccccc2c1C(=O)NCC(C)(O)c1ccccc1 (centres undefined),.,-
COc1ccc(OC)c2sc(N(CCN3CCOCC3)C(=O)CCc3ccccc3)nc12,-,.
CCCCc1ccc(-n2c(C)c(C)n3c4c(=O)n(CCOC)c(=O)n(C)c4nc23)cc1,-,.
COc1ccc(Cl)cc1NC(=O)c1cc(S(=O)(=O)N2CCN(c3ccccc3F)CC2)ccc1F,-,.
COc1ccc(C)c2sc(N(CCN3CCOCC3)C(=O)c3ccc(Br)s3)nc12,+,.
CCN(CC)CCn1c(C)cn2c3c(=O)n(CCc4ccccc4)c(=O)n(C)c3nc12,+,-
N#C/C(=C\c1ccccc1)c1nc2ccccc2s1,-,.
COc1ccc(C(=O)Nc2nnc(-c3ccncc3)o2)cc1OC,+,.
Cc1ccc(CNC(=O)Cn2cnc(C(C)C)cc2=O)cc1,+,-
Cc1cccc(Nc2ccc(N3CCN(C(=O)c4ccccc4)CC3)nn2)n1,.,-
Cc1cccc(N(C)S(=O)(=O)c2cc(N(C)S(=O)(=O)c3ccccc3)c(C)cc2C)c1,-,.
CCOc1ccc2ccccc2c1C(=O)NC1CCCC(O)C1 (centres undefined),+,-
CS(=O)(=O)N(CC(O)COc1ccccc1)c1ccc(F)cc1 (centres undefined),-,-
COc1cc(C(C)=O)ccc1OCC(=O)Nc1ccc(-c2cn3ccsc3n2)cc1,-,-
CCOC(=O)CCC(=O)N1CCN(c2ccc(-c3noc(C(C)C)n3)cn2)CC1,-,-
CCOc1ccc2ccccc2c1C(=O)NCc1nc(C)no1,.,-
SMILES,GluA2 TARP mod,GIRK2 activator
Cc1c(C)n2c3c(=O)n(CC(N)=O)c(=O)n(C)c3nc2n1C(C)C,-,-
COCCNC(=O)Cn1nc2c(c1NC(=O)c1ccc(OC(C)C)cc1)CSC2,-,-
CC(C)CCNC(=O)CCc1csc(NC(=O)c2ccc[nH]c2=O)n1,-,.
COc1coc(C(=O)Nc2nc3ccc(Cl)cc3s2)cc1=O,+,-
O=S(=O)(/C=C/c1ccccc1)N1CCC(COCc2ccc(Cl)cc2)CC1,-,-
COc1cccc(COc2coc(C(=O)Nc3ccc(C)c(F)c3)cc2=O)c1,-,-
COc1cccc(C(=O)NCC(O)(c2cccs2)C2CC2)c1OC (centres undefined),-,-
COc1ccc(-n2nc3c(c2NC(=O)C(=O)NCc2ccco2)CS(=O)(=O)C3)cc1,+,-
COc1ccc(S(=O)(=O)NCc2nnnn2-c2ccc(F)c(F)c2)cc1,-,.
Cc1ccc(S(=O)(=O)N2CCCc3cc(NC(=O)c4ccccc4)ccc32)cc1,-,.
CC1CCCCN1C(=O)CSc1nc(-c2ccccc2)[nH]c1S(=O)(=O)c1ccccc1 (centres undefined),+,-
Cc1nc2sccn2c(=O)c1NC(=O)Nc1ccc(Cl)c(Cl)c1,-,-
COc1cn(CC(=O)NC2CCCC2)c(CSc2ccc(C)cc2)cc1=O,-,-
CN(C1CCCC1)S(=O)(=O)c1ccc(C(=O)Nc2ncnc3sccc23)cc1,-,.
CCOCCn1c(=O)c2c(nc3n2CC(C)CN3c2ccc(Br)cc2)n(C)c1=O (centres undefined),-,.
COc1cc(NC(=O)c2n[nH]nc2Nc2cccc(Cl)c2)cc(OC)c1,+,-
CCOc1cc(C(=O)NCC2COC3(CCCCC3)O2)cc(OCC)c1OCC (centres undefined),-,-
COc1ccc(CNC(=O)CSc2nc(-c3ccccc3)[nH]c2S(=O)(=O)c2ccccc2)cc1,-,-
CCOc1ccc(N2C(=O)/C(=C/c3ccc4c(c3)OCO4)SC2=S)cc1,-,.
COc1ccc(CCNc2cc(C)nc3c(-c4ccccc4OC)c(C)nn23)cc1OC,-,-
Cc1cc(C)c(-c2ccc(SCC(=O)NCc3ccc4c(c3)OCO4)nn2)cc1C,+,-
C=CCn1c(SCC(=O)NCC2CCCO2)nc2scc(-c3ccc(Cl)cc3)c2c1=O (centres undefined),-,-
CNC(=O)c1nsc(C(=O)NCc2ccc(OC)c(OC)c2)c1N,+,-
CC1=C(C(=O)Nc2cccc(C(F)(F)F)c2)C(c2ccc(C)cc2)C2=C(CCCC2=O)N1 (centres undefined),+,.
COCCCn1c(C(=O)NCC2COc3ccccc3O2)cc2c(=O)n(C)c(=O)n(C)c21 (centres undefined),-,-
SMILES,GluA2 TARP mod,GIRK2 activator
COc1cccc(CCNC(=O)CC2CCCCN2S(=O)(=O)c2ccccc2)c1 (centres undefined),-,.
COc1cccc(OCCn2c(CNC(=O)c3ccco3)nc3ccccc32)c1,.,-
O=C(CCc1csc(NC(=O)c2ccc(F)cc2)n1)NC1CCCC1,-,-
COc1nn(C)cc1C(=O)NCC(=O)NCCc1ccncc1,-,-
COC(=O)C(C)n1c(C)c(C)n2c3c(=O)n(C)c(=O)n(C)c3nc12 (centres undefined),+,-
COc1cc(N2CCN(S(=O)(=O)c3c(C)noc3C)CC2)nc(OC)n1,-,-
CCOC(=O)c1ccccc1NC(=O)Cn1cc(-c2ccccc2)c2ncn(CCOC)c(=O)c21,+,-
CCCCCCCCn1c(C)c(C)n2c3c(=O)n(C)c(=O)n(C)c3nc12,-,-
O=C(Nc1ccc(-c2cn3ccsc3n2)cc1)NC1CCCCC1,+,-
CCCc1cc(N2CCN(CC)CC2)n2nc(C)c(-c3ccccc3)c2n1,-,-
Fc1cccc(Nc2nc(N3CCCCC3)c3[nH]cnc3n2)c1,-,-
COc1ccc(-c2ccc(C)c(NC(=O)c3cccc(OC)c3OC)c2)nn1,-,-
O=C(Nc1nnc(CCS(=O)(=O)c2ccccc2)o1)c1ccc(F)cc1,-,-
COC(=O)c1ccc2c(=O)n(Cc3ccc(C(=O)NCCCN4CCOCC4)cc3)c(=S)[nH]c2c1,+,-
Cc1cc(=O)[nH]c(-n2nc(-c3ccco3)cc2NC(=O)C2CC2)n1,+,-
COc1ccc(S(=O)(=O)CC(=O)N2CCN(c3nc4c(C)ccc(Cl)c4s3)CC2)cc1,-,.
O=C(Nc1ccc(C(F)(F)F)cc1)N1CCN(c2ccc(-c3ccco3)nn2)CC1,-,-
O=S(=O)(c1cccs1)N1CCN(Cc2nnnn2-c2ccc(F)cc2)CC1,+,-
COc1ccc(CCn2c(SCCC(C)C)nc3c2c(=O)[nH]c(=O)n3C)cc1,-,-
COc1ccc(OC)c2sc(N(CCN(C)C)C(=O)c3cc(C)nn3C)nc12,+,-
O=C1c2ccccc2C(O)(Cc2ccccc2)N1C(c1ccccc1)c1ccccc1 (centres undefined),+,.
CCCn1c(C2CC(=O)N(C(C)(C)C)C2)nc2ccccc21 (centres undefined),-,.

# Screens as filed in PubChem.
